Screening data (PubChem BioAssay)
ALOX15B inhib = blocks human 15-lipoxygenase 2 activity | hit rate 0.56% among 110,000 | AID 881 | O15296 | Potency, µM (titrated, usually from 57.1 µM), for the others: top-dose activity change, negative = inhibition, most hits filed as inhibitors | purified 15hLO-2, xylenol orange hydroperoxide absorbance; note: potency is the fitted concentration of half-maximal effect; nearly all actives have a fitted effect of over 60% in size
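Purified human 15hLO-2 (50 nM final) preincubated with compounds 15 min at room temperature in 25 mM Hepes pH 7.5, 0.01% Triton X-100, then 45 uM arachidonic acid added for 90 min; hydroperoxide detected via ferrous/xylenol orange, 573/405 nm absorbance ratio.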
PNC assembly inh = blocks assembly of the perinucleolar compartment. PC3M PTB-GFP, PNC prevalence imaging, 16 h; stronger effect = lower value. activity change (PNC), negative = inhibition, % at 10 µM. hit rate 3.1% among 140,000. AID 2417;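 active = readout at or below -70, meaning at least 70% loss of cells showing the perinucleolar compartment, a nuclear body marking cancer cells; inconclusive = readout between -30 and a set limit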;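 note: plate controls were DMSO wells for no effect and camptothecin positive control wells for full effect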
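Compounds are pinned in duplicate onto adhered PC3M cells stably expressing GFP-tagged PTB and incubated 16 h at 37 C. Cells are then fixed, nuclei stained with Hoechst, and PNC-positive cells counted.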
ALOX12 inhib = blocks human 12-lipoxygenase activity; Potency, µM (doses to about 57.1 µM), for the others: top-dose activity change, negative = inhibition, hits mostly inhibitors; P18054; hit rate 0.12% among 150,000; purified 12-hLO, xylenol orange hydroperoxide absorbance; AID 1452; note: potency is the fitted concentration of half-maximal effect; nearly all actives have a fitted effect of over 55% in size
Target sequence (P18054 whole entry, looked up): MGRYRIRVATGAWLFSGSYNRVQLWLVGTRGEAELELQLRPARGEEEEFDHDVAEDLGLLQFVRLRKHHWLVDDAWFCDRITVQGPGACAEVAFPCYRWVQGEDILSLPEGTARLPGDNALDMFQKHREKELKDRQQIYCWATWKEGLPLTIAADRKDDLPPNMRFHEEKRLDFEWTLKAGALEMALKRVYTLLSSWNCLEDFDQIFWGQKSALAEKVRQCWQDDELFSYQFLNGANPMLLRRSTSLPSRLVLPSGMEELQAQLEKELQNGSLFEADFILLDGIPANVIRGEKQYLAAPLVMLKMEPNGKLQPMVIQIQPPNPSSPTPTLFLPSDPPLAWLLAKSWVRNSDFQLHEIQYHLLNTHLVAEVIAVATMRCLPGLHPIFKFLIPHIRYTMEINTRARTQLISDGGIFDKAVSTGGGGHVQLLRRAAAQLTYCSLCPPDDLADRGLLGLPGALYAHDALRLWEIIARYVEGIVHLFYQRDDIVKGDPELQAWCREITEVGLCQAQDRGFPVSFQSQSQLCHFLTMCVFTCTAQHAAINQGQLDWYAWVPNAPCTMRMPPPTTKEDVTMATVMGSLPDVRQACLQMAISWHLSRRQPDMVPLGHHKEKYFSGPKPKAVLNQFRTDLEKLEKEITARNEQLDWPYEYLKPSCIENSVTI
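Purified human 12hLO (150 nM final) was preincubated with compounds for 15 min at room temperature in 25 mM Hepes pH 7.0, 0.01% Triton X-100, then reacted with 40 uM arachidonic acid for 30 min. Hydroperoxide was detected with ferrous iron/xylenol orange.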
An asterisk follows results filed as active; u = inconclusive; x = not tested or not shown; [ ] = remark or other dose. Hits are enriched below; roughly 3.2% of the tested compounds scored in any of these assays. Unless noted, calls come from the whole dose curve; as a rule, active = well fitted curve in the direction sought with a large enough effect; inconclusive = small, poorly fitted or top-dose-only effect, or another doubt; inactive = no such curve, though single readings can be large; an effect the other way counts as inactive or inconclusive. Unless noted, % is set by controls: 0 for no effect and ±100 for the full control effect.

SMILES	ALOX15B inhib	PNC assembly inh	ALOX12 inhib
O=C(CCNC(=O)c1ccc(Cl)cc1)Nc1c(F)c(F)cc(F)c1F	x	-28	-1%
Cc1[nH]nc(Sc2ccccn2)c1[N+](=O)[O-]	x	5	-1%
O=C(CCN1C(=O)CSC1=O)Nc1ccc(Br)cc1	x	-100*	3%
CCNc1ccc2noc3c2c1C(=O)c1ccccc1-3	x	-100*	-7%
CN(C)/N=N/c1nc[nH]c1C(N)=O	-4%	x	-4%
CC1(C(=O)O)Cc2ccccc2C(=O)O1 (stereo unspecified)	-2%	-101*	13%
CNc1cc(-n2nc(C)cc2-c2ccccc2)ncn1	5%	-8	3%
CN(C(=O)c1ccc2c(=O)n3c(nc2c1)CCCCC3)c1ccccc1	x	-100*	-3%
CCCSc1cc(N2CCN(C)CC2)nc(-c2ccc(OC)cc2)n1	51%	-81*	3%
O=c1cc(CSc2nnc(COc3ccccc3)n2-c2ccccc2)c2ccccc2[nH]1	x	38	1%
O=[N+]([O-])c1ccc(N2CCN(S(=O)(=O)c3ccccc3)CC2)cc1NCCN1CCOCC1	-18%	17	-7%
Cn1cnnc1SCc1ccc(C(=O)N=Nc2c(O)n(C)c3ccccc23)cc1	x	-21	0%
Cc1cnc(C(=O)Nc2ccc(N3CCOCC3)cc2)cn1	x	-100*	0%
Cc1ccc(OCC(=O)N/N=C/c2c[nH]c3ccccc23)c([N+](=O)[O-])c1	x	22	-3%
Cn1c(SCC(=O)Nc2sc3c(c2C#N)CCC3)nnc1C1COc2ccccc2O1 (stereo unspecified)	-2%	-81*	-16%
COc1cc(O)cc(OC)c1OC	-2%	x	-8%
Cc1nn(C)c(C)c1CNC(=O)/C=C/c1ccccc1F	x	-113*	-2%
Cc1cc2n(n1)C(c1ccccc1)CC(c1ccc(Br)cc1)=N2 (stereo unspecified)	x	u	-20%
O=C(OC(C(=O)NC1CCCC1)c1ccccc1F)c1ccco1 (stereo unspecified)	-6%	-139*	3%
CCCN(CCc1ccccc1)[C@H]1CCc2c(O)cccc2C1	19%	x	-8%
CCCCCCCCCCCCCCCC(=O)OCC(O)C1OC(=O)C(O)=C1O (stereo unspecified)	8.9µM*	x	-1%[0.00818 µM]
CCOc1ccc(OC(=O)c2cccnc2)cc1	2%	u	0%
O=C(CSc1nnc(-c2ccccc2Cl)n1Cc1ccco1)Nc1ccc2c(c1)OCCO2	-2%	-96*	9%
CCc1c(C)sc(NC(=O)c2cccs2)c1C(=O)OC(C)C	8%	19	-7%
CCC(=O)N(Cc1ccco1)c1nc(-c2ccc(OC)cc2)cs1	x	17	-7%
SMILES	ALOX15B inhib	PNC assembly inh	ALOX12 inhib
CCOc1ccc(NS(=O)(=O)c2ccc3[nH]cc(C(=O)NCC4CCCO4)c(=O)c3c2)cc1 (stereo unspecified)	-2%	10	-2%
Cc1ccc(-c2csc(NC(=O)c3ccc4c(=O)n5c(nc4c3)CCCCC5)n2)cc1	x	38	0%
CCOC(=O)n1ccn(C)c1=S	9%	x	-2%
O=C(OCC1OC(OC(=O)c2cc(O)c(O)c(OC(=O)c3cc(O)c(O)c(O)c3)c2)[C@@H](OC(=O)c2cc(O)c(O)c(OC(=O)c3cc(O)c(O)c(O)c3)c2)C(OC(=O)c2cc(O)c(O)c(OC(=O)c3cc(O)c(O)c(O)c3)c2)C1OC(=O)c1cc(O)c(O)c(OC(=O)c2cc(O)c(O)c(O)c2)c1)c1cc(O)c(O)c(OC(=O)c2cc(O)c(O)c(O)c2)c1 (stereo partly specified)	1.6µM*	x	0.56µM*
O=C(CCCOc1ccccc1)Nc1nncs1	-2%	16	-1%
O=c1cnc2cnc(Oc3ccccc3)nc2n1C1CC1	-4%	x	x
COC(=O)c1ccc(C(NC(=O)OCc2ccccc2)/C(I)=C/[C@@H](C)C(=O)NCc2ccc(C)o2)cc1 (stereo partly specified)	u	x	-5%
Cn1cccc1C(=O)NC(=O)CSc1cccc[n+]1[O-]	-8%	-95*	-5%
O=C(COc1ccccc1)NCc1ccccc1	-6%	-26	1%
C1CSC2(N1)C1CC3CC(C1)CC2C3 (stereo unspecified)	-8%	-5	-1%
COCCn1c(=O)c(-c2cc(F)cc(F)c2)nc2cnc(N(C)C)nc21	-5%	x	x
CC(C)C(=O)Nc1ccc(S(=O)(=O)Nc2nccc(/C=C/c3ccccc3)n2)cc1	x	13	2%
NC(=O)CN1CCOCCOCCN(CC(N)=O)CCOCCOCC1	x	-106*	4%
COc1ccc(C2CC(=O)c3c(O)cc(O[C@H]4OC(COC5OC(C)C(O)C(O)[C@@H]5O)C(O)C(O)C4O)cc3O2)cc1O (stereo partly specified)	-1%	x	1%
CN1CCN(c2ncnc3ccc(-c4ccoc4)cc23)CC1	45%	x	x
Cc1cc(Cl)ccc1OCCCC(=O)N1CCCc2ccccc21	-4%	-94*	-10%
CC1(C)C(=O)OC(c2cccn2-c2ccc([N+](=O)[O-])cc2)C(C)(C)C1=O (stereo unspecified)	x	19	-2%
CC(C)[C@@H](CC(=O)N[C@@H]1CCNC[C@H]1C(=O)N[C@H](CC(=O)N[C@@H](CCC(=O)O)CC(=O)O)Cc1ccccc1)NC(=O)C[C@H](CO)NC(=O)[C@@H]1CCCC[C@H]1N	x	x	3%
CCOc1cc(CNc2ccc(S(N)(=O)=O)cc2)cc(Cl)c1OC	x	u	0%
COC(=O)c1sc(NC(=S)NC(=O)c2ccccc2)nc1C	x	-88*	-3%
CCNC(=O)c1sc(=S)n(-c2ccc(C)cc2)c1N	-19%	15	-10%
COC(=O)c1c(O)cc(C(C)(C)C)n(-c2ccc(F)cc2)c1=O	x	u	-3%
CCCOC(=O)Nc1cccc(C(C)=O)c1	x	-100*	1%
Oc1ccc(/C=N/n2c(-c3ccco3)csc2=Nc2cccnc2)c(O)c1	x	-7	2%
Cc1cccc(/C=N/NC(=O)C2CCCNC2=O)c1 (stereo unspecified)	x	-85*	-3%
SMILES	ALOX15B inhib	PNC assembly inh	ALOX12 inhib
CC(C)CCCC(C)C1CCC2C3CC=C4CC(O)CC[C@@]4(C)C3CC[C@@]12C (stereo partly specified)	0%	x	3%
COC1=CC(=O)C(C(=O)c2ccccc2)=CC1=O	-22%	x	-22%
O=C(CSc1nnc(-c2cccnc2)n1-c1ccccc1)Nc1ccccc1	x	-100*	6%
CCOC1OC(=O)C(Cl)=C1Nc1ccc(C)cc1C (stereo unspecified)	x	6	-1%
C/C(=N\Nc1nc2ccccc2s1)c1cccs1	x	-5	13µM*
Cc1ccc(C)n1NC(=O)c1ccccc1	u	-14	-2%
CCOc1ccccc1NC(=O)Cn1nnc(C(=O)Nc2ccccc2Cl)c1N	-4%	u	0%
O=c1c(-c2ccc(F)cc2)nc2cnc(Nc3ccccc3)nc2n1C1CC1	9%	x	-2%
CCCOc1cccc(OCCSc2nc(C)cc(=O)[nH]2)c1	-3%	-86*	-3%
COc1ccccc1-c1noc(-c2ccccc2)n1	15%	-6	11%
O=C(OCCN1CCOCC1)c1ccc2c(c1)OCCO2	7%	-12	-1%
CCOC(=O)C1=NN(c2ccccc2)C(=O)/C1=C\c1ccc(N(C)C)cc1	6%	-3	-2%
CC1CCc2c(sc(NC(=O)CN3CCN(C(=O)c4ccco4)CC3)c2C#N)C1 (stereo unspecified)	5%	-117*	-8%
